# Records with an inconclusive call do not appear. Values without a mark were called inactive. Calls come from the whole dose curve; as a rule, active = well fitted cell-killing curve with a large enough effect in the repeat runs; inconclusive = weak or mixed curves; inactive = flat fitted curve, though single readings scatter.
# Test: qHTS RealTime-Glo MT Cell Viability Assay in HepG2 cells - 32 hour (AID 1224877); note: nearly all actives have a fitted effect of over 55% in size
# Conditions: RealTime-Glo luminescence; series mostly up to 76.8 µM; activity change, negative = cytotoxic: at the top concentration
# How it was run: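 HepG2 cells (600/well) were dispensed with RealTime-Glo reagents, incubated 5 h at 37 °C, then treated with compounds in DMSO for up to 40 h. Nonlytic NanoLuc luminescence reflecting viable cells was read at each stated time point.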
# % is set by controls: 0 for no effect and ±100 for the full control effect.
row,Compound,"activity change, negative = cytotoxic"
1,C=CCCC,0.935%
2,CC(C)(C)c1ccc(CCC=O)cc1,1.12%
3,O=C(Nc1ccccc1)c1cc([N+](=O)[O-])ccc1Cl,-10.5%
4,CC(C)=CCC[C@H](C)CCO,0.928%
5,CC(=O)Nc1ccn(C2COC(COC(=O)c3ccccc3)O2)c(=O)n1 (stereo not drawn),3.76% [at 35.3 µM]
6,N#C[C@@H]1CC(F)(F)CN1C(=O)CNC1CC2CCC(C1)N2c1ncccn1 (stereo partly drawn),-0.327%
7,CC(C)=CCCC(C)C=O (stereo not drawn),-4.61%
8,C=CC(=O)NC(C)(C)C,0.419%
9,C1=COCCC1,-2.64%
10,CCOC(OCC)OCC,3.1%
11,[O-][n+]1ccc(Cl)cc1,4.3%
12,CC1(C)C(=O)NC(=O)N1CO,2.19%
13,CCCCCCCCS,0.748%
14,O=C(NC1CCN(CCc2c[nH]c3ccccc23)CC1)c1ccccc1,-4.55% [at 35.3 µM]
15,CCC(C(=O)O)c1ccc(N2Cc3ccccc3C2=O)cc1 (stereo not drawn),0.861% [at 35.3 µM]
16,Cc1ccccc1CCO,-0.0975%
17,O=c1[nH]nc(-c2ccc([N+](=O)[O-])o2)o1,-4.75%
18,CCC(=O)O[C@]1(C(=O)COC)[C@@H](C)C[C@H]2[C@@H]3CCC4=CC(=O)C=C[C@]4(C)C3(F)[C@@H](O)C[C@@]21C (stereo partly drawn),-11.4% [at 35.3 µM]
19,O=C(OCCOCCOCCOC(=O)c1ccccc1)c1ccccc1,-5.06%

row,Compound,"activity change, negative = cytotoxic"
1,COC(=O)c1cc(Cl)ccc1[N+](=O)[O-],1.24%
2,Cc1cccc(C)c1NC(=O)CN1CCCC1,2.77% [at 35.3 µM]
3,COC(=O)/C=C/C(C)=C\C=C\C(C)=C\C=C\C=C(C)\C=C\C=C(C)\C=C\C(=O)O,-9.17%
4,CCc1ccc(C(=O)C(C)CN2CCCCC2)cc1 (stereo not drawn),-2.4% [at 35.3 µM]
5,OCCOc1cccc(OCCO)c1,1.67%
6,C=CC(C)(O)CC/C=C(/C)CCC=C(C)C (stereo not drawn),-0.856%
7,O=C(OC1C[C@H]2CC[C@@H](C1)[N+]21CCCC1)C(O)(c1ccccc1)c1ccccc1 (stereo partly drawn),0.919% [at 35.3 µM]
8,CNc1ccccc1,-0.202%
9,CCCCCCC/C=C/C=O,3.25%
10,NCCOCCOCCN,0.458%
11,FC1(F)C(F)(F)C(F)(F)C2(F)C(F)(C1(F)F)C(F)(F)C(F)(F)C1(F)C(F)(F)C(F)(F)C(F)(F)C(F)(F)C12F (stereo not drawn),0.497%
12,COc1ccnc2c1CCCCC2S(=O)c1nc2ccccc2[nH]1 (stereo not drawn),2.42% [at 35.3 µM]
13,CCCCCCCCCCCCCCCCN,0.0787% [at 35.3 µM]
14,FC(F)(Cl)C(F)(Cl)Cl,-0.769%
15,Cc1cc(C)c(C)c(O)c1,-0.74%
16,CC(=O)c1cccnc1,-0.982%
17,Cc1c(Cl)cccc1[N+](=O)[O-],-0.918%
18,CCN(CC)CC(=O)OCC(=O)[C@@]1(O)CC[C@H]2[C@@H]3CCC4=CC(=O)CC[C@]4(C)[C@H]3[C@@H](O)C[C@@]21C,-1.73% [at 35.3 µM]
19,CCCc1ccc(OC)cc1,3.39%

# Source: PubChem BioAssay (Tox21)
